# SKOV3 invasion: inhibitors of ovarian cancer cell adhesion and invasion in omental model. SKOV3ip1-GFP adhesion/invasion on 3D omental model, fluorescence. Potency, µM (series often up to 45.8 µM), for inactives: at the highest dose activity change, negative = inhibition, most hits filed as inhibitors. 46,000 tested, 0.1% active. AID 1963576;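 further: plate controls were DMSO wells for no effect and tomatine positive control wells for full effect; nearly all actives have a fitted effect of over 65% in size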
#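 A 3D layer of primary human omental fibroblasts, mesothelial cells, fibronectin and collagen I, grown 48 hr, received SKOV3ip1-GFP cells in serum-free medium plus compounds at 0.36-46 umol/L. After 2 hr RT and 16 hr 37 C, fixed adherent GFP cells were counted; normalized to DMSO and tomatine.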
# p53null 32C kill: p53 null cell cytotoxicity, permissive temperature; H1299-neo p53 null cells, ATP luminescence, 24 h, 32C; Potency, µM (series often up to 46.1 µM), without a hit: top-dose activity change, negative = cytotoxicity, most hits filed as cytotoxic; 55,000 tested, 0.62% active; AID 903;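 further: 0% = DMSO only and -100% = full killing by 100 µM tamoxifen; nearly all actives have a fitted effect of over 55% in size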
#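 We seeded p53-null H1299-neo cells, incubated them overnight at 37C, and added compounds across a range up to 46 uM. After 24 hours at 32C, ATP reagent was applied for 20 min at room temperature and luminescence recorded.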
# p53null 39C tox: kills p53 null cells at the nonpermissive temperature | Potency, µM (doses to about 46.1 µM), without a hit: at the highest dose activity, negative = cell killing, most hits filed as cytotoxic | H1299 p53-null (neo) cells, 39C, ATPlite viability, 24 h | 55,000 tested, 0.97% active;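 further: 0% = DMSO only and -100% = full killing by 100 µM tamoxifen; nearly all actives have a fitted effect of over 50% in size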
#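 Temperature-shift cytotoxicity format: compound titrations on p53-null or A138V-expressing H1299 cells held 24 hr at 39C, cell ATP then measured, AC50 from Hill model.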
# PMP22 txn prim: modulates PMP22 transcription in S16 Schwann cells; Potency, µM (top dose mostly 57.5 µM), for inactives: top-dose activity change, negative = inhibition, usual class: inhibitors; S16 Pmp22-F2sN Schwann cells, FLuc/NLuc coincidence luminescence, 24 h; 43,000 tested, 2% active; active means clear falling dose curves in both reporters; inconclusive means both reporters move, but less clearly or upward; inactive means either reporter flat; the % is the NLuc reporter signal
#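 Rat S16 Pmp22-F2sN cells, 500-1,000/well in phenol red-free DMEM + 10% FBS, compound-treated 24 h (37C, 5% CO2). Luminescence: FLuc read, Stop&Glo added, NLuc read.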
# S16 F2sN tox: S16 Schwann cell cytotoxicity | S16 Pmp22-F2sN Schwann cells (luciferase reporters placed in the Pmp22 gene) viability, CellTiter-Glo, 24 h | Potency, µM (highest dose often 57.5 µM), for inactives: top-dose activity change, negative = cytotoxicity, most hits filed as cytotoxic | 43,000 tested, 0.48% active; further: nearly all actives have a fitted effect of over 65% in size
#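 S16 Schwann cells carrying the Pmp22-F2sN reporter, seeded in 1536-well format, were exposed to library compounds for 24 h at 37C. Viability was read as CellTiter-Glo luminescence after 15 min at room temperature.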
# pS6 MEF inh: mTORC1 pathway inhibition measured by phospho-rpS6; Tsc2-/- p53-/- MEF, phospho-rpS6 immunofluorescence/PI, 24 h; Potency, µM (doses to about 38.3 µM), for the others: at the top dose activity change, negative = inhibition, hits mostly inhibitors; 44,000 tested, 0.78% active;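 further: plate controls were DMSO for no effect and rapamycin for full effect; nearly all actives have a fitted effect of over 50% in size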
#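 Plate MEFs (Tsc2-/-, p53-/-, empty vector) in DMEM/10% FBS; after 24 h add compound, incubate 24 h at 37 degree Celsius; fix in PFA/TX-100, block, stain phospho-rpS6 and 10 uM PI; scan at 488 nm; report % positive cells.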
# * = called active by the depositor; i = inactive; ? = inconclusive; nt = no result shown. Rows were chosen to be rich in hits. Some 3.1% of all compounds tested hit in one or more screens of this group. Unless noted, the call rests on the fitted dose curve; in most records, active means well fitted curve in the direction sought with a large enough effect; inconclusive means small, poorly fitted or top-dose-only effect, or another doubt; inactive means no such curve, though single readings can be large; an effect the other way counts as inactive or inconclusive. Unless noted, on the % scale 0 is the no-effect control and ±100 the full control effect; potency means the concentration at half of the fitted maximal effect.
SMILES,SKOV3 invasion,p53null 32C kill,p53null 39C tox,PMP22 txn prim,S16 F2sN tox,pS6 MEF inh
COc1ccc2c(Oc3ccc(NC(=O)c4c(C)n(CC(C)(C)O)n(-c5ccccc5)c4=O)cc3F)ccnc2c1,11%,nt,nt,nt,nt,nt
CC(=O)Nc1ccc2nc(-c3cc(C)ccc3C)[nH]c2c1,-18%,-14%,-7%,-27%,?,-5%
CCOCCCNC(=O)c1cc2c(=O)n(C)c3ccccc3c2n1C,i,3%,-17%,?,0%,-12%
C[C@H](NC(=O)C(=O)Nc1ccccc1C(C)(C)C)C(=O)N[C@@H](CC(=O)O)C(=O)COc1c(F)c(F)cc(F)c1F,14%,nt,nt,nt,nt,nt
CCOc1ccc(C2C=C(c3cccc(OC)c3)Nc3nnnn32)cc1 (stereo unspecified),i,-8%,?,-2%,10%,-10%
Cc1ccc(C2c3c(-c4ccccc4O)n[nH]c3C(=O)N2CCCO)cc1 (stereo unspecified),-3%,7%,11%,-16%,-5%,?
c1ccc(-c2nn3c(c2-c2ccnc4cc(OCCN5CCOCC5)ccc24)CCC3)nc1,23%,nt,nt,nt,nt,nt
CCCCN(C)CC(O)Cn1cc(/C=C/C(=O)c2ccc(Br)cc2)c2ccccc21 (stereo unspecified),?,?,13µM*,?,?,?
Cc1nnc(NC(=O)c2nc(S(=O)(=O)Cc3ccccc3)ncc2Cl)s1,?,?,?,13µM*,5µM*,?
CC=C(C)C(=O)O[C@H]1C(C)=C[C@]23C(=O)[C@@H](C=C(CO)[C@@H](O)[C@]12O)[C@H]1[C@@H](C[C@H]3C)C1(C)C,0%,nt,nt,nt,nt,nt
CCOC(=O)c1ccc(NC(=O)Cn2cc(C(=O)c3ccc(Cl)cc3)c(=O)c3ccc(C)nc32)cc1,-7%,5%,-21%,12µM*,?,3%
CC(C)CN(C[C@@H](O)[C@H](Cc1ccccc1)NC(=O)O[C@H]1CO[C@H]2OCC[C@H]21)S(=O)(=O)c1ccc(N)cc1,-9%,nt,nt,nt,nt,nt
Cc1nn(Cc2ccc(Cl)cc2Cl)c(C)c1NC(=O)CCl,nt,5%,13µM*,nt,nt,nt
COc1cccc(C(=O)NC(c2ccc(Cl)cc2)c2cc(Cl)c3cccnc3c2O)c1 (stereo unspecified),?,?,-5%,4.6µM*,5µM*,-2%
Cc1cc(N2CCCCC2)nc2ccc(NC(=O)/C=C/c3ccccc3OC(C)C)cc12,i,4%,-14%,-8%,4%,16µM*
CCN(c1ccccc1)S(=O)(=O)c1ccc2[nH]cc(C(=O)NC3CCCCC3)c(=O)c2c1,i,19%,27%,?,-23%,-1%
CCOc1ccccc1NC(=O)CN1C(=O)C(=O)c2ccccc21,9%,-2%,?,?,-30%,2.6µM*
CCOC(=O)c1c(C)c(-c2ccccc2)n(CC(=O)Nc2cccc(C)c2C)c1C,i,-5%,-13%,?,10%,1%
Cc1oc(-c2cccc(Cl)c2)nc1CN1CCCC(C(=O)NCCc2ccc(Cl)cc2)C1 (stereo unspecified),0%,-1%,20µM*,?,?,0%
COc1ccc(C)cc1NC(=O)CCNS(=O)(=O)c1cccc2nonc12,i,-6%,10%,-1%,12%,21µM*
COc1ccc(-c2cc(C(F)(F)F)nc(S(=O)(=O)CCCC(=O)Nc3cccc(O)c3)n2)cc1OC,-21%,25%,?,6µM*,8.9µM*,?
CC1(C)S[C@H]2[C@H](NC(=O)[C@@H](N)c3ccc(O)cc3)C(=O)N2[C@@H]1C(=O)O,4%,nt,nt,nt,nt,nt
CCc1ccc2nc(N3CCC(C(=O)O)CC3)sc2c1,i,7.9µM*,5µM*,24%,-3%,-1%
Cn1c(=O)c2cc(C(=O)NCCCN3CCN(c4cccc(Cl)c4)CC3)sc2c2ccccc21,1%,-6%,?,-28%,-1%,-1%
CC(C)OCc1cc(CN2CCN(c3ccccc3)CC2)c(O)c2ncccc12,6%,?,1.3µM*,5.1µM*,?,?
SMILES,SKOV3 invasion,p53null 32C kill,p53null 39C tox,PMP22 txn prim,S16 F2sN tox,pS6 MEF inh
Cc1ccc2sc(-c3ccc(N)cc3)nc2c1,4%,2µM*,1.6µM*,-26%,-2%,-11%
COc1ccc(NC(=O)CCCS(=O)(=O)c2nc(-c3ccc(OC)c(OC)c3)cc(C(F)(F)F)n2)cc1OC,?,26%,?,4.5µM*,4.5µM*,12µM*
COc1ccc(C(=O)NC(c2ccc(Cl)cc2)c2cc(Cl)c3cccnc3c2O)cc1 (stereo unspecified),2%,?,17%,?,4µM*,2%
CN1CCc2c(n(Cc3ccc(C(=O)NO)cc3)c3ccccc23)C1,-8%,nt,nt,nt,nt,nt
CCN(CC)CCOC(=O)c1ccc(NC(=O)CSc2cc(=O)n(CC)c3ccccc23)cc1,-6%,4%,2.5µM*,?,?,-1%
O=C(N/N=C/c1sc2ccccc2c1O)c1ccccc1,nt,7.1µM*,nt,nt,nt,nt
Cc1[nH]n2c(=O)cc(-c3ccc(Cl)cc3)nc2c1-c1ccccc1,1%,nt,nt,8.5µM*,10µM*,?
O=C(NCc1ccccc1)c1nc(S(=O)(=O)Cc2ccccc2)ncc1Cl,?,-14%,86%,6.5µM*,8.9µM*,16µM*
COc1cc(NC(=O)CSc2c3c(nc4ccccc24)CCC3)cc(OC)c1OC,-10%,0%,3%,?,30%,?
COc1cc(C2N=C(N)Nc3nc4ccccc4n32)ccc1OCCC(C)C (stereo unspecified),i,nt,nt,?,?,1%
Cc1nc2cnc3ccc(C#Cc4cccnc4)cc3c2n1-c1ccc(C(C)(C)C#N)cc1,-12%,nt,nt,nt,nt,nt
CCS(=O)(=O)c1ccccc1C(=O)Nc1ccc(-c2nc3ccccc3s2)cc1,i,-4%,-15%,-14%,14%,11%
CCc1nn2c(=O)cc(COC(=O)c3ccccc3NC(=O)COc3ccccc3C)nc2s1,-38%,-4%,14%,-29%,40%,0%
O=C(Nc1ccc2oc(-c3ccc4ccccc4c3)nc2c1)c1cc(Br)ccc1Cl,?,-4%,-15%,?,-4%,16µM*
CC(=O)N1CCc2c(sc3c2c(=O)n(-c2ccc(C)cc2)c(=O)n3CC(=O)Nc2ccccc2)C1,-14%,-14%,-8%,-32%,-4%,-11%
COC(=O)c1c(-c2ccc(Cl)cc2)noc1N1CCN(c2ccccc2F)CC1,3%,-3%,-6%,6%,10%,1%
Cc1ccc(N(CC(O)Cn2c3ccccc3c3ccccc32)S(=O)(=O)c2ccc(F)cc2)cc1 (stereo unspecified),?,61%,11µM*,?,?,?
COc1cc(O)ccc1-c1nc2ccc(Br)cn2c1Nc1ccccc1C,?,?,20µM*,?,2%,-11%
CCCN(C(=O)c1cc2c(s1)-c1ccccc1SC2)c1ccccc1F,-26%,9%,20µM*,?,-5%,2%

# Compound activity from PubChem BioAssay.
